The list is not random: actives were taken first. Their share in the collection is about 5.9%.
PRMT1 FP inh: inhibitors of human PRMT1; inhibition, % at 2.79 µM; AID 652257; recombinant PRMT1, activity-based probe fluorescence polarization; Q99873; 1.3% of 370,000 active;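 active = inhibition above about 21% made by adding two undisclosed values, limit read from the data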
Target sequence (Q99873 whole entry, looked up): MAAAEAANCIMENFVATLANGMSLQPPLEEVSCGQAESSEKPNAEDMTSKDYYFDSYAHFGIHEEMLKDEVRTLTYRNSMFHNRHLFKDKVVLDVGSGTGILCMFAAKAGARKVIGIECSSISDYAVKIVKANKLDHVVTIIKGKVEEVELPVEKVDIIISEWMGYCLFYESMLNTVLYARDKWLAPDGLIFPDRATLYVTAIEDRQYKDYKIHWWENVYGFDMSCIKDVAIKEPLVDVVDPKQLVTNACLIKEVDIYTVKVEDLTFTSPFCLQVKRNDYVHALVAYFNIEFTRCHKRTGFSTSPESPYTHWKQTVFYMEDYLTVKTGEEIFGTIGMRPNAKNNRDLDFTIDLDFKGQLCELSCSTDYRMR
ABHD5 PLIN5 PPI: ABHD5-PLIN5 protein interaction inhibition; inhibition, % at 4 µM; 0.78% of 360,000 active; Q00G26+Q8WTS1; Split G. princeps luciferase complementation, luminescence, 4 h;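 active = inhibition above the mean inhibition across every tested compound plus 3 SD, cut at about 22% in these data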;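 note: 0% = DMSO only wells and the 100% control is not disclosed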
ALR H2O2 inh: blocks human ALR sulfhydryl oxidase activity; P55789; purified ALR, DTT oxidation, H2O2 HRP-luminol luminescence; inhibition, % (no concentration beside the values); 3.8% of 290,000 active; AID 485317;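 active = mean replicate inhibition above about 79%, with every replicate also reaching it, limit read from the data; inconclusive = only one of the two criteria met; inactive = mean below limit and not every replicate reaching it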
rCAG RNA binder: r(CAG) repeat RNA binding; TO-PRO-1 dye displacement fluorescence; inhibition, % at 3 µM; 1.3% of 370,000 active;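 active = inhibition above the plate cutoff, the mean of all test compounds on that plate plus 3 SD, cut at about 35% in these data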;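 note: 0% = DMSO alone and 100% = 100 µM mitoxantrone as full dye displacement; higher means more dye released from RNA so lower well fluorescence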
Rtt109 Vps75: C. albicans Rtt109 histone acetyltransferase inhibition; Q5AAJ8; purified Rtt109/Vps75, ThioGlo CoA-SH fluorescence, 4 h; inhibition, % at 34.9 µM; 0.16% of 330,000 active; AID 540336;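 active = inhibition of at least 50% in every replicate; inconclusive = best replicate reaches 50% inhibition but some replicates fall short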
LANA-H2B inh: blocks KSHV LANA binding to histone H2A/H2B. Q9QR71. cell-free LANA-H2A/H2B peptide, fluorescence polarization. inhibition, % (no concentration beside the values). 0.6% of 320,000 active. AID 2629; in the data active = inhibition mostly above about 10%, no sharp cut-off; inactive = mostly below about 6.7%
Numbers without * were called inactive; u = inconclusive; x = not tested or not shown.

SMILES | PRMT1 FP inh | ABHD5 PLIN5 PPI | ALR H2O2 inh | rCAG RNA binder | Rtt109 Vps75 | LANA-H2B inh
Cc1ccccc1Cn1cc(CN2[C@H](C)COc3cc(Br)ccc3S2(=O)=O)nn1 | -3 | x | x | 2 | x | x
CCOc1ccc(OCC)c(NC(=O)CN2CCN(CC(=O)NC(C)C)CC2)c1 | -3 | 1 | -14 | -11 | 2 | 14*
O=C1Nc2cc(C(=O)NCCCN3CCCC3)ccc2S/C1=C\c1ccccc1 | 0 | 13 | 22 | 20 | 73* | 0
CCCCc1c(-c2ccccc2OC)ncn1Cc1ccc(Br)cc1 | 7 | x | x | 0 | x | x
COc1ccc(NC(=O)CC2(CC(=O)O)CCCC2)cc1 | 0 | 3 | x | 1 | -3 | 5
CCCCCc1ccc(OCCOCCn2c[n+](C)c3ccccc32)c(CCCCC)c1 | x | 10 | x | x | 81* | x
Cc1cc(NC(=O)CCN2C(=O)/C(=C/c3ccccc3F)SC2=S)no1 | 2 | x | -2 | 3 | x | -5
Cc1ccc(NC(=O)CN2C(=O)N/C(=C/c3cc(C)n(-c4ccc(C(=O)O)cc4)c3C)C2=O)cc1 | 7 | -6 | x | 37* | -7 | x
CC(=O)N1CCN(c2ccc(NCc3ccc(F)cc3)cc2)CC1 | 5 | -6 | 99* | 3 | -2 | -2
Cc1cc(C)cc(OCC(=O)Nc2cccc(C(=O)O)c2)c1 | 0 | 4 | -3 | 5 | -9 | 4
O=c1c(-c2ccc(O)cc2)coc2cc(OC3OC(CO)C(O)C(O)C3O)ccc12 (stereo not given) | 0 | -3 | 99* | 2 | 9 | -1
COc1ccc2[nH]c3c(c2c1)CCN1C(=O)C(CC(=O)NC(C)(C)C)C[C@H](C(=O)N2CCCCC2)[C@@]31CCc1ccccc1 (stereo not given in full) | 0 | 7 | x | 4 | -2 | x
NC(=O)[C@@H]1CCCN1C(=O)[C@H](CCc1ccccc1)NC(=O)[C@H]1O[C@@H](n2cnc3c(N)ncnc32)[C@H](O)[C@@H]1O | 1 | x | x | -1 | x | x
Cc1ccc2nc3sc(C(=O)N4CCN(C)CC4)cc3cc2c1 | -4 | x | x | x | x | x
COc1cc(/C=C(\C#N)c2nc3ccccc3n2C)cc(OC)c1O | -3 | 5 | 99* | -8 | -2 | -3
CC(=O)C1=C(C)N(Cc2ccc(F)cc2)C(=S)NC1c1cccc(Cl)c1 (stereo not given) | 2 | x | x | 3 | x | x
COC(=O)c1ccc(NC(=S)NNC(=O)c2ccccc2)cc1 | 3 | -5 | 92* | 9 | 5 | 0
S=C(N/N=C/c1cccs1)NC1CC2CCC1C2 (stereo not given) | 3 | -9 | 0 | 2 | 6 | -6
COc1cc(-c2cc(=O)c3ccccc3o2)ccc1O | -1 | 0 | 99* | 4 | 17 | -3
Cc1cc(S(=O)(=O)Nc2ccc(N(C)C)cc2)c(C)s1 | 4 | 4 | 100* | 5 | 0 | 1
COc1cccc(-c2nnc(SCC(=O)N3CCCc4ccccc43)o2)c1 | -1 | -3 | 87* | -6 | 2 | -7
Cc1cc2[nH]c(=S)[nH]c2cc1C | 17 | 6 | 99* | -4 | 21 | 0
Nc1nnc(N2CCCCC2)s1 | 0 | -3 | 91* | 0 | -2 | -3
Cc1ccccc1CSc1nccn1-c1ccccc1 | 0 | -5 | 99* | -9 | 9 | 0
COc1cc(SC)ccc1C(=O)Nc1c(Cl)cncc1Cl | -1 | -2 | 77* | -5 | -7 | 3
Clc1ccc2nc(N3CCCCC3)[nH]c2c1 | 0 | 1 | 98* | -2 | -9 | 5
CCCCCCNCC1OCc2ccccc2CO1 | 0 | -3 | -12 | -2 | 20 | 5
COC(=O)c1c(NC(C)=O)sc(C)c1C | 0 | 3 | x | -1 | -4 | 2
COC(=O)[C@H](C(C)C)N1Cc2nnn(Cc3ccccc3)c2-c2ccccc2S1(=O)=O | -4 | x | x | -2 | x | x

High-throughput results from PubChem BioAssay.
